BJeLR viability = BJeLR cell viability loss | BJeLR (HRASV12) viability, CellTiter-Glo ATP luminescence, 48 h | inhibition, % (no concentration beside the values) | 300,000 compounds, 0.17% hits | AID 1554; in the data active means inhibition above about 50%
SSB-PriA inh = inhibitors of Klebsiella pneumoniae PriA binding to SSB C-terminal tail | AlphaScreen SSBct-PriA binding, biotinylated peptide | 430,000 compounds, 0.6% hits | inhibition, % at 33 µM; in the data active means inhibition mostly above about 37%, no sharp cut-off; inactive means mostly below about 20%;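 further: plate controls were negative control peptide for no effect and reference peptide for full effect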
Yp Topo-I inh = Y. pestis Topo-I inhibition via cleavage products; Y. pestis Topo-I cleavage product accumulation, plate reader; activity, % at 10 µM; 360,000 compounds, 0.064% hits; AID 504884; in the data active means activity above about 50%, passing the limit was not always enough
PfHsp40 yeast = compounds rescuing yeast from Plasmodium falciparum HSP40 toxicity; AID 504582; S. cerevisiae expressing PfHsp40, growth rescue, ATP luminescence; growth rescue, % at 12.5 µM; 340,000 compounds, 0.68% hits; in the data active means growth rescue above about 28%, passing the limit was not always enough;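 further: yeast W303a lacking pdr1 and pdr3 grown in galactose medium; growth measured after three days at 30 °C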
PrP UTR inh = inhibition of PrP 5' UTR reporter expression; cell-based PrP 5' UTR mRNA reporter, plate reader; inhibition, % (concentration not given with the values); 340,000 compounds, 0.35% hits; in the data active means inhibition above about 52%; further: 0 = median of the neutral control wells
PrPC TRFRET = reduces human prion protein on the cell surface; cell surface PrPC, TR-FRET read-out; inhibition, % at 13.8 µM; 370,000 compounds, 0.43% hits; AID 720596; P04156; in the data active means inhibition above about 24%; further: 0% = median of the test wells and 100% = reference compound wells
PrPC TRFRET cf = cell surface PrPC inhibition, TR-FRET confirmation | shares compounds with PrPC TRFRET | cell surface PrPC level | inhibition, % at 13.8 µM | 1,500 compounds, 65% hits | AID 743200; in the data active means inhibition above about 25%
LD9 tox = counter-screen for PrPc inhibitors: cytotoxicity in LD9 cells; shares compounds with PrPC TRFRET; luminescence viability; inhibition, % at 13.8 µM; 1,500 compounds, 29% hits; AID 743201; in the data active means inhibition above about 9.5%
Numbers without * were called inactive; ? = inconclusive; nt = no result given; ! = not confirmed by another sample. Rows were chosen to be rich in hits. Some 1.7% of all compounds tested hit in one or more screens of this group.

SMILES	BJeLR viability	SSB-PriA inh	Yp Topo-I inh	PfHsp40 yeast	PrP UTR inh	PrPC TRFRET	PrPC TRFRET cf	LD9 tox
CCCCC(=O)N/N=C/c1ccc(Sc2cccc3cccnc23)o1	-11.7	nt	4.5	-0.2	-13.9	3.5	nt	nt
COc1ccc(N/C=C/C(=O)c2ccc(OC)c(OC)c2)cc1	-0.6	3.6	7.8	0.6	-37.2	5.2	nt	nt
CC(=O)NC(CSc1cc(C)nc2ccc(Br)cc12)C(=O)O (stereo not given)	-3.2	1.2	3.8	-1.1	-8.5	31.5*	57.3*	-3.6
CCC1N=C(SC)NC(C)=C1C(=O)c1ccccc1 (stereo not given)	nt	-0.7	-11.2	-0.6	0.7	-2.6	nt	nt
COC(=O)CSc1n[nH]c(=S)s1	4.0	-6.3	-8.1	0.0	-30.7	0.8	nt	nt
COCCn1c(C)cc(C(=O)CSc2nc3sc4c(c3c(=O)n2-c2ccccc2)CCC4)c1C	nt	-4.0	nt	nt	nt	nt	nt	nt
CC1(C)OC(=O)C(=NNc2ccccc2[N+](=O)[O-])C(=O)O1	4.6	6.1	-9.0	-1.3	-12.5	-14.0	nt	nt
N#Cc1c(-c2ccco2)nc(SCc2ccc(F)cc2)[nH]c1=O	-0.9	7.1	-9.7	-1.2	-2.2	94.8*	121.1*	-6.8
COc1ccc(NCC(=O)Nc2cc(S(=O)(=O)N3CCOCC3)ccc2N2CCOCC2)c(OC)c1	4.5	1.3	12.6	-0.4	-25.9	24.8*	-0.1	-0.4
CC(C)(C)OC(=O)NCc1ccc(NC(=O)c2nc[nH]c2C(=O)NCCCCNC(=O)c2[nH]cnc2C(=O)Nc2ccc(CNC(=O)OC(C)(C)C)cc2)cc1	nt	-10.8	-4.4	-0.6	18.9	nt	nt	nt
CCOc1ccc(NC(=S)Nc2ccc3nccnc3c2)cc1	nt	32.6	nt	nt	nt	nt	nt	nt
CCC(=O)Nc1nnc(-c2cc(C)nn2C)o1	nt	1.0	nt	nt	nt	nt	nt	nt
Cc1ccc([N+](=O)[O-])cc1NC(=O)c1ccc2c(c1)OCO2	1.5	-8.6	-5.5	-0.2	-27.0	2.3	nt	nt
CC(=O)c1ccc(NC(=O)CSc2ncnc3nc(N4CCCC4)sc23)cc1	nt	-11.0	nt	nt	nt	nt	nt	nt
CCOC(=O)c1ccsc1NC(=O)CC1Nc2ccccc2NC1=O (stereo not given)	nt	-10.0	nt	nt	nt	nt	nt	nt
CC(C)(C)c1ccc(S(=O)(=O)Nc2ccc(C(O)(C(F)(F)F)C(F)(F)F)cc2)cc1	nt	nt	-8.2	nt	nt	25.8*	4.2	-4.4
CC(C)c1oc(=O)cc2c1[C@@H](O)[C@H]1OC(=O)[C@@]3(C)C[C@@H](O)[C@@H](O)[C@@]2(C)C13 (stereo not given in full)	13.2	-4.0	-2.6	0.6	-69.0	63.9*	58.5*	11.2*
COc1ccc(OC)c(CC(=O)Nc2ccc3c(c2)c(=O)n(C)n3Cc2cccc(C(F)(F)F)c2)c1	nt	nt	38.2	nt	nt	82.0*	29.1*	3.7
CN1C=CC(=C2C(=O)c3ccccc3C2=O)C=C1	11.1	nt	nt	nt	nt	nt	nt	nt
Cc1ccccc1CN1C(=O)CN(S(C)(=O)=O)CC1(C)C(=O)NCc1ccccc1 (stereo not given)	nt	nt	nt	nt	nt	25.2*	0.2	-4.7
CCc1c(C(=O)O)[nH]c2ccc(Br)cc12	4.8	5.8	0.8	-0.4	-11.5	76.1*	87.6*	0.6
CC(=O)Nc1nc(SCC(=O)N2CCc3ccccc32)[nH]c(=O)c1NC(=O)c1cccs1	nt	1.0	nt	nt	nt	nt	nt	nt
COc1ccc(Cl)cc1C(=O)Nc1ccc(-c2ccc3nncn3n2)cc1	nt	1.0	nt	nt	nt	nt	nt	nt
CCOc1ccc2[nH]cc(C(=O)NCc3ccc(F)cc3)c(=O)c2c1	9.3	-6.0	1.7	-1.2	-13.7	26.8*	26.6*	-1.0
CCn1ccc(C(=O)Nc2nc(-c3ccc4c(c3)OCO4)cs2)n1	nt	-14.0	nt	nt	nt	nt	nt	nt
SMILES	BJeLR viability	SSB-PriA inh	Yp Topo-I inh	PfHsp40 yeast	PrP UTR inh	PrPC TRFRET	PrPC TRFRET cf	LD9 tox
Oc1ccc(Cc2ccccc2)c2cccnc12	nt	8.7	-4.9	nt	nt	-3.4	nt	nt
COc1cc(Cn2c3ccc(NC(=O)CCc4ccc(O)cc4)cc3c(=O)n2C)ccc1F	nt	nt	3.6	nt	nt	28.5*	20.0	-5.4
CC(C)(C)c1ccc(-n2nc(C#N)c(Cl)cc2=O)cc1	56.0*	0.9	-0.5	146.1*	-76.3	68.8*	70.0*	98.1*
Cc1ccc(C2CC2C(=O)NNC(=S)Nc2cccc(C)c2)cc1 (stereo not given)	4.3	0.6	2.7	?	-29.5	5.5	nt	nt
Cc1cc(C)c2sc(NNC(=O)c3ccc(S(=O)(=O)N4CCc5ccccc5C4)cc3)nc2c1	11.3	-1.6	27.7	364.4*	23.0	29.0*	30.0*	12.0*
O=C(O)c1ccccc1SCc1csc(-c2ccccc2)n1	3.7	0.2	-4.0	-1.8	-19.3	76.3*	59.8*	-3.6
N#Cc1c(N2C(=O)CC(Sc3ccccc3C(=O)O)C2=O)sc2c1CCCC2 (stereo not given)	nt	18.0	nt	nt	nt	nt	nt	nt
CCN1C(=O)/C(=C/c2ccc3ccccc3n2)SC1=NS(=O)(=O)c1ccccc1	nt	-5.0	nt	nt	nt	nt	nt	nt
COc1ccc(C)cc1NC(=O)CSc1nnc(-c2ccccn2)n1Cc1ccco1	-6.6	-3.0	28.2	-0.4	-62.8	5.0	nt	nt
COc1ccc(S(=O)(=O)N2CCCCC2c2cc(C(=O)Nc3ccc4c(c3)OCO4)no2)cc1 (stereo not given)	nt	nt	-0.1	nt	nt	28.0*	18.3	-2.8
CC(=O)c1sc(NC(=O)C(C)C)nc1C	-2.4	-7.0	-4.2	-0.1	-20.2	33.4*	35.4*	-3.1
ON=Cc1ccccc1Oc1ccc(F)cc1	nt	-19.2	nt	nt	nt	nt	nt	nt
Clc1ccc(CSc2nnc3ccc(-c4ccco4)nn23)cc1	nt	-6.0	nt	nt	nt	nt	nt	nt
Cc1cccc(C)c1NS(=O)(=O)c1ccc(-c2cnc(C3CC3)o2)cc1	59.7*	-5.2	7.9	282.8*	30.2	24.5*	14.0	29.2*
Cc1cc(O)cc(O)c1/C=N/NC(=O)c1ccc2c(c1)OCCO2	nt	nt	-1.6	nt	nt	31.9*	24.6*	21.5*
COc1cccc(NC(=O)CNc2cc(S(=O)(=O)N3CCOCC3)ccc2N2CCCC2)c1	nt	21.9	17.6	0.1	-22.2	4.2	nt	nt
COc1ccc(Br)cc1CNC(=O)c1ccc2c(c1)N(C)CCS2	-5.9	-4.6	0.9	1.7	-17.6	36.5*	51.3*	-1.4
CCOc1ccccc1NC(=O)c1ccc(=O)[nH]n1	nt	3.0	nt	nt	nt	nt	nt	nt
Cc1ccc(C(=O)Nc2ccc3cn[nH]c3c2)cc1S(=O)(=O)N1CCCCC1	-2.6	10.6	13.3	14.4	-51.3	25.6*	18.1	0.5
O=C(Nc1nccs1)c1ccc(COc2ccccc2Br)o1	-9.4	-4.9	-7.0	0.9	-20.4	26.4*	22.1	4.5
COc1ccc(Br)cc1Cn1nnc(C(=O)Nc2ccc3c(c2)OCCO3)c1N	-1.6	2.3	11.0	5.0	-29.7	25.0*	17.7	-0.3
CCOC(=O)COc1cc(Br)c(/C=N/Nc2ccccc2)cc1OC	0.1	nt	-1.3	-1.1	-7.1	61.1*	64.2*	-8.3

Screens (PubChem)
